Experimental data reported in the supplement of paper PMC11417369.
± gives the standard deviation of the averaged measurements. Over roughly 25,000 sequences, “ln(normalized median fluorescence intensity)” has its median near 10; the highest 2% begin near 12. The list comes from a sample in which the highest values are over-represented; it also holds similar and randomly drawn sequences.

Each sequence was assayed on PfAP2-G AP2 domain (GST-tagged) (assay: gcPBM binding intensity (ln(normalized median fluorescence intensity)); higher = stronger DNA binding).
Procedure, shortened: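 Binding intensity is defined as the maximum Masliner-normalised natural-log median intensity across replicate spots for either probe orientation. It was measured on an Agilent 4 × 180k array of primer-extended double-stranded 36-bp intergenic genomic probes and negative controls, to which GST-tagged P. falciparum DNA-binding domains made in E. coli were applied for 1 h in 1× PBS with 1% milk, 0.2 mg/ml BSA, 0.5% salmon testes DNA and 0.03% Triton X-100. Detection was by Alexa488 anti-GST antibody and scanning at 488 nm.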

“TTCTTTTTAAATTACACACACATATAAATATGTATA [CACACA_site7618]” and “AAACAAAATGGTAACACACACATATATAAATATGTA [CACACA_site6994]” are within error of each other in “gcPBM binding intensity (ln)” value: 10.04 ± 0.071 for the first, 10.2 ± 0.35 for the second.

Going from “CATATTGGTATGCTCATGCACTTTTATTTTGTTATT [GTGCAC_site9553]” to “TTATAATAATATAATACATGCATATATATTTAAATA [TGCATGCA_site903]”, the “gcPBM binding intensity (ln)” value falls from 10.2 ± 0.13 to 9.62 ± 0.12.

“TGTTATTATTTGTACACACACATATAGATCCTTGTT [CACACA_site7667]” and “AAATTACTGTAAAAAAGTACAGAAGTTCTTATTTTT [XGTACX_site7416]” are within error of each other in “gcPBM binding intensity (ln)” value: 11.3 ± 0.83 for the first, 11.5 ± 0.93 for the second.

“AAAATTAAAATACGTACACACCTTATCTTTTTGGCT [CACACA_site4311]” and “TTAAAATTAAAATACGTACACACCTTATCTTTTTGG [CACACA_site7982]” are within error of each other in “gcPBM binding intensity (ln)” value: 11.7 ± 1.1 for the first, 11.6 ± 0.81 for the second.

“TTAAAATTATAATACGTACACACCTTATCTTTTTGG [CACACA_site278]” and “TAGTTAATATGAAAAAGTACACGTTTCAGTGAAAGT [XGTACX_site7402]” are within error of each other in “gcPBM binding intensity (ln)” value: 11.5 ± 0.86 for the first, 11.7 ± 1 for the second.

“TATATTAATATGAAAAGTACACATTCTATATATATA [XGTACX_site929]” and “TGGTTAATATGTGAAAGTACATATTATATTAAAATG [XGTACX_site2636]” are within error of each other in “gcPBM binding intensity (ln)” value: 11.4 ± 0.91 for the first, 11.1 ± 0.58 for the second.

“AATAAATAAATATATTGTACATATATATATATATAT [XGTACX_site8627]” and “ATAAATATACCAATCGGTACACATTTATACAAACAA [XGTACX_site7484]” are the same in “gcPBM binding intensity (ln)” value: 11 ± 0.53 for the first, 11 ± 0.64 for the second.

First: ATTCTAAATTAAAATACACACATATATACATAATAT [CACACA_site2792]
Second: TTTTGATCATCCAAAATATCTTCATCTGAACTACTA [CACACA_negctrl_site939]
The “gcPBM binding intensity (ln)” value of the first is higher: 9.985 ± 0.021 for the first, 9.84 ± 0.042 for the second.

“ATTTTATTTTTGTGCACACTGATAAATTGAAAAGAG [CACACA_site2948]” and “TATGATTCATAATAGTGTACGTAAAAATTGACTAGA [XGTACX_site5376]” are within error of each other in “gcPBM binding intensity (ln)” value: 10.8 ± 0.57 for the first, 11.7 ± 1 for the second.

“AATAAATTCATGAATTGTACGTAATGATAACATGAA [XGTACX_site2591]” and “AATAATCATTTTCATAGTACGTATGATTAGAAAAAA [XGTACX_site2589]” are within error of each other in “gcPBM binding intensity (ln)” value: 11.3 ± 0.75 for the first, 11 ± 0.66 for the second.

“AATGTGCCCACGCGTACACACAAAAAAAGAAAAAAA [CACACA_site2003]” and “AAAATGTGCCCACGCGTACACACAAAAAAAGAAAAA [CACACA_site2004]” are within error of each other in “gcPBM binding intensity (ln)” value: 11.7 ± 1.1 for the first, 11.6 ± 0.79 for the second.

“AAAAATGTGCACACGCGTACACACAAAAAAAGAAAA [XGTACX_site4097]” and “CATGCTTATATGTGCACACACAAAAGAAAAGAAAAA [CACACA_site1655]” are within error of each other in “gcPBM binding intensity (ln)” value: 11.5 ± 0.79 for the first, 10.6 ± 0.62 for the second.

“AATGTGCACACGCGTACACACAAAAAAAGAAAAAAA [CACACA_site7031]” and “TTAGCTACACGCTAATGTACACAAATACAAAGAAAA [XGTACX_site3993]” are within error of each other in “gcPBM binding intensity (ln)” value: 11.7 ± 1.1 for the first, 11.4 ± 0.71 for the second.

“TATTATATTATGTGATGTACATATTTATATAGGCCC [XGTACX_site4746]” and “TGTAGTTTTTATTTATGTACGCATAACATAATTTAA [XGTACX_site104]” are within error of each other in “gcPBM binding intensity (ln)” value: 11.2 ± 0.8 for the first, 11.6 ± 0.7 for the second.

“TTATTCATTTCGAAAAGTACAAATTCTGTTTATTAT [XGTACX_site6892]” and “TACACAAACAGACACACACACACACGCGCACAAAAA [CACACA_site7192]” are within error of each other in “gcPBM binding intensity (ln)” value: 11.1 ± 0.71 for the first, 10.6 ± 0.38 for the second.

“AAAAAAAAAATGTGCACACGCGTACACCCAAAAAAA [CACACA_site5149]” and “AAAAAAAAAAAATGTGCACACGCGTACACCCAAAAA [CACACA_site8614]” are the same in “gcPBM binding intensity (ln)” value: 11.7 ± 0.99 for the first, 11.7 ± 0.77 for the second.

“AACACGCACAGACACACACACAAAAATGATTAAAAA [CACACA_site7195]” and “CATATAAAAATGTGCACACACACACCCATATATATT [CACACA_site1526]” are within error of each other in “gcPBM binding intensity (ln)” value: 10.6 ± 0.67 for the first, 10.4 ± 0.41 for the second.

“AAAAAAAAAAAATGTGCACACGCGTACAGACAAAAA [CACACA_site2005]” and “TATACAATATAAAATACACACGCACCCAAAAAAAAA [CACACA_site9174]” are within error of each other in “gcPBM binding intensity (ln)” value: 11.8 ± 0.99 for the first, 10.6 ± 0.4 for the second.

“AACATATAAAAATGTGCACACACACCCATATATATA [CACACA_site1525]” and “AAAAAAAAAACAAATACACACGCACCCAAAAAAAAA [CACACA_site8166]” are within error of each other in “gcPBM binding intensity (ln)” value: 10.4 ± 0.3 for the first, 10.5 ± 0.26 for the second.

“AAGGAACTATAATATACACACATAAGTGTACTTATA [CACACA_site7816]” and “TATATATATATAACAACACACACAGATCATAAAACT [CACACA_site8670]” are within error of each other in “gcPBM binding intensity (ln)” value: 11.5 ± 1 for the first, 10.3 ± 0.27 for the second.

“TTAATACCCAGACACACACACACAAAATAAAATACA [CACACA_site7968]” and “TTGTATTAAAATCAAGTGCATATAATTTAAGTTCAT [GTGCAC_site9495]” are within error of each other in “gcPBM binding intensity (ln)” value: 10.2 ± 0.4 for the first, 10 ± 0.16 for the second.

Compared with “ATAATTAACAAATACACACACACACGCCCACAAAAA [CACACA_site6389]”, “AAATTTAAATAATGTGCGCATCTTAATATATATAAG [GTGCAC_site9890]” is lower in “gcPBM binding intensity (ln)” value: 10.9 ± 0.54 for the first, 10.2 ± 0.13 for the second.
